Measured values taken from PubChem BioAssay (EPA / NIEHS).
Results filed as inconclusive are left out. The source made the active and inactive calls. How the source made its calls: active means hit-call score of the fitted dose curve at least 0.9, where 1 is the maximum; inconclusive means response in the unintended direction; inactive means score below 0.9.

molecular target: Cellular tumor antigen p53 (Homo sapiens) (UniProt P04637); test: TOX21_p53_BLA_p4_ratio: Tox21 HCT-116 p53 Agonism Beta-lactamase Assay, Ratio, Phase 4 (AID 2283601)
Summary of the method: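 HCT116 cells carrying an inducible beta-lactamase reporter were plated at 4000 cells/well, rested 5 h, then exposed to compounds in DMSO (217-fold dilution) for 16 h at 37C. CCF4-AM substrate was loaded 2 h at room temperature; 460/530 nm emission ratio scored gain-of-signal versus DMSO.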

Cellular tumor antigen p53 (Homo sapiens), sequence (P04637 whole entry, looked up): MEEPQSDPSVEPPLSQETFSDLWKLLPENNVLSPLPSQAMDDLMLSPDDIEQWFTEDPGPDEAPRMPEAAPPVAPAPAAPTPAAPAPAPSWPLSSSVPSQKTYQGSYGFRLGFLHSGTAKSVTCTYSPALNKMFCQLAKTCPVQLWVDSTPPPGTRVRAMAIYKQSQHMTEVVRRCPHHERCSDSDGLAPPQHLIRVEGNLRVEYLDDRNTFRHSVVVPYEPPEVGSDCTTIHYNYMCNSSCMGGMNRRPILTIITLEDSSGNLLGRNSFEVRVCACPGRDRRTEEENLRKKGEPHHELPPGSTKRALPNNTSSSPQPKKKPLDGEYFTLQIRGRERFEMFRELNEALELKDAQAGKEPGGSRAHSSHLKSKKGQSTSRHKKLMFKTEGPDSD

| Compound | outcome | AC50 |
| --- | --- | --- |
| NC(=O)CN1CC(O)CC1=O (configuration not stated) | inactive |  |
| COP(=S)(OC)Oc1ccc(S(N)(=O)=O)cc1 | inactive |  |
| CN(C)CCc1ccc(O)cc1 | inactive |  |
| O=C1OC2(c3cc(Br)c(O)cc3Oc3c2cc(Br)c(O)[c]3[Hg])c2ccccc21 (configuration not stated) | inactive |  |
| CCCCCN(C)CCC(O)(P(=O)(O)O)P(=O)(O)O | inactive |  |
| NC(=O)C(Cl)Cl | inactive |  |
| C[C@@H](Cc1ccccc1)N(C)C | inactive |  |
| CN1C(=O)CC(=O)N(c2ccccc2)c2cc(Cl)ccc21 | inactive |  |
| C=CCC1([C@H](C)CCC)C(=O)NC(=O)NC1=O | inactive |  |
| COc1ccccc1N1CCNCC1 | inactive |  |
| Cn1c(CCCC(=O)O)nc2cc(N(CCCl)CCCl)ccc21 |  | 32.4 µM (active) |
| O=C1CN(O)C(c2ccccc2)=c2cc(Cl)ccc2=N1 | inactive |  |
| Cc1ncc(CNC(=O)N(CCCl)N=O)c(N)n1 | inactive |  |
| CNC(=O)Oc1ccccc1C1OCCO1 | inactive |  |
| Cl/C=C\Cl | inactive |  |
| NNC(=O)c1cccnc1 | inactive |  |
| COc1cccc([C@@]2(O)CCCC[C@@H]2CN(C)C)c1 | inactive |  |
| CCCCCCCCCCCCCCCl | inactive |  |
| COc1cc(CC(C)N)cc(OC)c1OC (configuration not stated) | inactive |  |
| CCS(=O)(=O)CCSP(=O)(OC)OC | inactive |  |
| CC(C)=CCOc1c2occc2cc2ccc(=O)oc12 | inactive |  |
| Cc1ccc(N)cc1C | inactive |  |
